Laboratory results as given in PubChem BioAssay AID372 (MTDP, 2006).
In all, about 100,000 compounds went through this assay and about 770 (0.77%) were called active. The sample holds actives, similar compounds and a random draw of the others, so the mix is not that of the screen. A number with no mark means an inactive call. Rule as the data show it: active = inhibition above about 50%; inactive = the rest.

Biological target: Gag-Pol polyprotein (Human immunodeficiency virus type 1 group M subtype B (isolate HXB2)) (UniProt P04585)
Assay: RNase H inhibition, HIV 1 Gag Pol polyprotein, FRET biochemical assay, screening (AID 372)
Settings: HIV-1 RT RNase H, FRET RNA/DNA substrate fluorescence; at 10 µM; stronger effect = higher value

Row | Structure (SMILES) | inhibition
1 | CCOc1ccc(NC(=O)CN(c2ccc(C)c(Cl)c2)S(C)(=O)=O)cc1 | 3%
2 | COc1ccccc1CC(=O)Nc1ccc(Br)c(C)c1 | 59% (active)
3 | Clc1ccc(CN2CCN(/N=C/c3ccc(-c4ccccc4)cc3)CC2)cc1 | 8%
4 | CCOC(=O)C1=C(C)N=c2s/c(=C\c3ccc(-c4cc(Cl)ccc4C)o3)c(=O)n2C1c1ccc(OC)cc1 (stereo unspecified) | 15%
5 | Cc1cccc(N2C(=O)NC(=O)/C(=C/c3cccn3-c3ccc([N+](=O)[O-])cc3)C2=O)c1 | 54% (active)
6 | Cc1ccccc1-n1c(O)c(C=NCc2ccccc2F)c(=O)[nH]c1=O | 9%
7 | Cc1cc2nc3s/c(=C/c4ccc(F)cc4)c(=O)n3c2cc1C | 1%
8 | CC(C)(C)c1ccc(C(=O)NCCSc2ccc(Cl)cc2)cc1 | 19%
9 | O=C(Nc1ccc(N2CCOCC2)c(Cl)c1)c1cc([N+](=O)[O-])ccc1Cl | 24%
10 | Cc1ccc(C(=O)Oc2ccccc2C(=S)N2CCOCC2)cc1 | 0%
11 | O=C(COc1ccccc1Cl)Nc1ccc2nn(-c3ccccc3)nc2c1 | 53% (active)
12 | CCOc1ccc(/C=C(/C#N)c2nc3ccccc3[nH]2)cc1OC | 0%
13 | O=C(c1cc(Cl)ccc1Cl)N1CCN(c2ccccc2)CC1 | 5%
14 | CCOc1ccc2nc(SCc3ccc(OC)c(F)c3)sc2c1 | 20%
15 | CCC(CC)C(=O)Nc1ccc(Cl)cc1Cl | 13%
16 | CC(=O)Oc1ccc(/C=C(/NC(=O)c2ccccc2)C(=O)NCCO)cc1 | 7%
17 | CCCCNCCOc1ccccc1OCC | 12%
18 | COc1ccc(-c2csc(NC3OC(=O)c4c3ccc(OC)c4OC)n2)cc1 (stereo unspecified) | 20%
19 | COc1ccc(/C=C\C(=O)c2c(-c3ccccc3)c3cc(C)ccc3[nH]c2=O)cc1OC | 18%
20 | CCOc1ccc(N2C(=O)NC(=O)/C(=C\c3ccc(I)o3)C2=O)cc1 | 5%
21 | O=C(Nc1cccc(Cl)c1)Nc1nc2ccc(Br)cc2s1 | 35%

Row | Structure (SMILES) | inhibition
22 | Cc1c(NC(=O)c2cc([N+](=O)[O-])ccc2Cl)cccc1-c1nc2ccccc2s1 | 6%
23 | C=CCN1C(=O)/C(=C/c2ccc(N(C)C)cc2)SC1=S | 17%
24 | CCCc1cc2c(-c3ccccc3)cc(=O)oc2cc1OCC(=O)O | 9%
25 | CCCOc1ccc(C(=O)Nc2ccc3oc(-c4c(F)c(F)c(F)c(F)c4F)nc3c2)cc1 | 14%
26 | COC(=O)c1c(NC(=O)c2ccco2)sc(C)c1C | 15%
27 | Cc1cccc(-n2c(C)cc(/C=N/NC(N)=O)c2C)c1 | 29%
28 | O=C1NC(=O)N(c2ccccc2)C(=O)/C1=C/c1cccn1-c1ccc(Br)cc1 | 29%
29 | N#Cc1ccccc1COc1ccc(/C=C2/NC(=S)NC2=O)cc1 | 23%
30 | Cc1ccccc1Nc1ncc(-c2ccc3ccccc3c2)s1 | 22%
31 | CC(=O)n1ccc(C(=O)Nc2ccc(Cl)c(Cl)c2)n1 | 2%
32 | O=C(Nc1cccc(Cl)c1Cl)c1ccc(-c2ccc(Br)cc2)o1 | 57% (active)
33 | O=C1N=c2ccccc2=C1c1sc(=S)n(-c2ccc(Cl)cc2)c1O | 0%
34 | COc1ccc(C2NC(=O)NC(C)=C2C(=O)OCC(Cl)(Cl)Cl)cc1OC (stereo unspecified) | 2%
35 | COc1ccc(Cc2cnc(NC(=O)c3ccccc3Cl)s2)cc1 | 11%
36 | CCOC(=O)c1cnn2c1NC1=C(CCc3ccccc31)C2C(F)(F)F (stereo unspecified) | 58% (active)
37 | CCSc1nc(-c2ccccc2)nc(C(Cl)Cl)n1 | 25%
38 | COc1ccc(NC(=O)n2nc(C(F)(F)F)nc2N)cc1 | 0%
39 | Cc1ccc(-n2nc3cc(C)c(NC(=O)c4ccccc4[N+](=O)[O-])cc3n2)cc1 | 15%
40 | Cc1nonc1-c1cn2cc(Cl)ccc2n1 | 8%
41 | Cc1ccc(OCCCNC(C)(C)C)c(C)c1 | 10%
42 | CC(C(=O)N1CCOCC1)N1C(=O)c2cccc3cccc(c23)C1=O (stereo unspecified) | 19%

Row | Structure (SMILES) | inhibition
43 | O=C1NN(c2ccc(Cl)cc2)C(=O)/C1=C\c1ccc(O)c(O)c1 | 57% (active)
44 | COc1cccc(C(=O)NNC(=O)C2CCCO2)c1 (stereo unspecified) | 4%
45 | COc1cc(C(=O)N/C(=C/c2ccco2)C(=O)Nc2ccccc2)cc(OC)c1OC | 9%
46 | NC1=NC(=O)/C(=C/c2ccc(OC(=O)c3cccc([N+](=O)[O-])c3)cc2)S1 | 51% (active)
47 | O=C(NC(=S)Nc1cc(Cl)c(Cl)cc1Cl)c1ccc(F)cc1 | 13%
48 | Cc1ccc2oc(-c3ccc(NC(=O)c4ccc(C)c(C)c4)cc3)nc2c1 | 20%
49 | COc1ccc(/C=N/NC(=O)c2cc(-c3ccc(Cl)cc3)n[nH]2)cc1 | 14%
50 | CCOc1cc(/C=N/n2cnnc2)cc(Cl)c1OCCOc1cc(C)ccc1C(C)C | 10%
51 | CC(=O)C(=Nc1ccc(C)cc1C)NNc1cc(C(N)=O)c(Cl)cc1Cl | 70% (active)
52 | CC(=O)c1ccc(NC(=S)NC(=O)c2ccc(Br)cc2)cc1 | 0%
53 | Cc1ccc(CNC(=O)C(=O)NCC2CCCO2)cc1 (stereo unspecified) | 9%
54 | CCN(CC)c1ccc(N=Cc2c[nH]c3ccccc23)cc1 | 4%
55 | Cc1cccc(C(=O)NCC(O)c2ccccc2)c1 (stereo unspecified) | 11%
56 | Cc1ccc(/C=N/NC(=O)c2ccc(F)cc2)s1 | 7%
57 | NC(=O)Cn1cc(/C=C2/C(=O)NC(=O)N(Cc3ccco3)C2=O)c2ccccc21 | 0%
58 | CCOC(=O)c1ccc(NC(=O)CSc2nnnn2-c2c(C)cc(C)cc2C)cc1 | 55% (active)
59 | COc1ccc(S(=O)(=O)Nc2cccc(C(F)(F)F)c2)cc1 | 0%
60 | CCN(CC)S(=O)(=O)c1cc(-c2nnc(-c3ccc(C)cc3)o2)ccc1C | 3%
61 | CCOc1ccc(N2C(=O)NC(=O)/C(=C\c3ccc(Br)o3)C2=O)cc1 | 1%
